# Data: PubChem BioAssay AID1347165 (National Center for Advancing Translational Sciences (NCATS), 2019)
# Where “and” joins values, the source holds several entries; their conditions need not be identical. Equal entries are not always repeated. Among all 220,000 compounds or so, about 5,700 (2.6%) were called active. A call without a number means that no potency is given here. Inconclusive results (about 18%) are left out. Calls come from the whole dose curve; as a rule, active = well fitted inhibition curve with a large enough effect; inconclusive = small, poorly fitted or top-dose-only effect; inactive = no such curve, though single readings can be large or run the other way. For the sample, actives were picked, then their nearest neighbours and some compounds at random.
# Target: Lysine-specific demethylase 5B (Homo sapiens) (UniProt Q9UGL1)
# Assay: Primary screen for KDM5B Histone Demethylases FDH-coupled qHTS; note: nearly all actives have a fitted effect of over 70% in size
# Conditions: FDH-coupled NADH fluorescence (FDH is formaldehyde dehydrogenase); series mostly up to 57.7 µM
# Procedure, shortened: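 Inhibition is measured as reduced NADH fluorescence generation from FDH coupling to formaldehyde release. Truncated KDM5BΔAP at 200 nM final acts on H3K4me3 peptide (12.5 µM in substrate mix) in pH 7.5 HEPES buffer with Tween-20, 30 min, room temperature.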
# Potency is the fitted concentration of half-maximal effect.
# Lysine-specific demethylase 5B (Homo sapiens), sequence (Q9UGL1 whole entry, looked up): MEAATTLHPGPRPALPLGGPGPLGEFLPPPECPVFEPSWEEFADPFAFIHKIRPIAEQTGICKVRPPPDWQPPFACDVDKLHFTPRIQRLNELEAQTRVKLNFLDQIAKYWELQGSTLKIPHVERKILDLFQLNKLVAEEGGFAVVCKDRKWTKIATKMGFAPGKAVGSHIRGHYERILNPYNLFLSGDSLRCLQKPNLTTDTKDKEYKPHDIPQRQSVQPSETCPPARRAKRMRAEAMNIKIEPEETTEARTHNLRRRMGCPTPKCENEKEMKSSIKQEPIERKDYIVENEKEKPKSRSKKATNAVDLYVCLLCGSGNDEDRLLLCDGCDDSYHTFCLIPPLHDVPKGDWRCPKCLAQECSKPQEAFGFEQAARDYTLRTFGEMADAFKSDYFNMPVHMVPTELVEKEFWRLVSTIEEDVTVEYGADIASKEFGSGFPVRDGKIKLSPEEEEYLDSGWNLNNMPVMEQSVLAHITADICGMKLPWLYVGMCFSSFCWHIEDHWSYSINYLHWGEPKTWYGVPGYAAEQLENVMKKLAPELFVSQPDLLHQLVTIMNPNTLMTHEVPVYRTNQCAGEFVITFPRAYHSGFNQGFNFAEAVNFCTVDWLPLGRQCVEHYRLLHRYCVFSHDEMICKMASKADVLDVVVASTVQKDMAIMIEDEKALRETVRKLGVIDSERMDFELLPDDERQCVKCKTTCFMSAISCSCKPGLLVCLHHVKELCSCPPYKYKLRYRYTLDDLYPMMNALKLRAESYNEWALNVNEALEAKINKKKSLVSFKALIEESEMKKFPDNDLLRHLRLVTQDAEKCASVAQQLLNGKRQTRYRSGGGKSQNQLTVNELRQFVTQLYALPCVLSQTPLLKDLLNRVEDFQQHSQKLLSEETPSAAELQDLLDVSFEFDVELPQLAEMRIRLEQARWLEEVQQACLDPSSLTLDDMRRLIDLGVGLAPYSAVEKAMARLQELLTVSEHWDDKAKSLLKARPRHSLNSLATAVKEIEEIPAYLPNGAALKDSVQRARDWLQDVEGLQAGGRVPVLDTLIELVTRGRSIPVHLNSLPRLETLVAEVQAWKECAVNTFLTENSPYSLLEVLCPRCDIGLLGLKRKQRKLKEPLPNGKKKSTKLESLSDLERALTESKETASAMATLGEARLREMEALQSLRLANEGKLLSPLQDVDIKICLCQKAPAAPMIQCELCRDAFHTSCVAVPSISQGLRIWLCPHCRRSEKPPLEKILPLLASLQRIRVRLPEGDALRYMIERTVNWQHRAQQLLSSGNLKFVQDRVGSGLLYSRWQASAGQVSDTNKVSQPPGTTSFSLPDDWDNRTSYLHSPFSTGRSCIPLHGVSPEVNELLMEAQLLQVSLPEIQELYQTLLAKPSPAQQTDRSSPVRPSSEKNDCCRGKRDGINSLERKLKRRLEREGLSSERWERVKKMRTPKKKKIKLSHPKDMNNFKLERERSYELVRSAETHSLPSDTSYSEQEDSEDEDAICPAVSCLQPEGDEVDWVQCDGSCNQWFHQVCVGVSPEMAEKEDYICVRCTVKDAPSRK
row,Structure (SMILES),Potency
1,CCOc1ccccc1NC(=O)c1cnc2ccccc2n1,inactive
2,O=C(O)c1ccc2oc(-c3cccc(Cl)c3)nc2c1,inactive
3,O=C(NC/C(=N/NC(=O)c1cccnc1)c1ccccc1)c1ccccc1,inactive
4,CCOC(=O)c1ccoc1CN1CCCC(O)C1 (stereo unspecified),inactive
5,Cc1cc(=O)oc2c(C)c(OC(=O)CN3C(=O)NC4(CCCC4)C3=O)ccc12,inactive
6,O=[N+]([O-])c1ccccc1CN1C[C@H](O)C[C@H]1c1nc(-c2ccc(F)cc2)no1,25.1 µM (active)
7,CC(C)CCNC(=O)NC(=O)CSc1nnc(-c2ccccc2)c(-c2ccccc2)n1,inactive
8,O=C1c2cnc(-c3ccc(Cl)cc3)nc2OCCN1Cc1ccccc1,inactive
9,N#Cc1nc(C2CC2)oc1N1CCN(Cc2c(F)cccc2Cl)CC1,inactive
10,N#CCCN1CCN(C(=O)c2cn3ccnc(-c4ccccc4)c3n2)CC1,inactive
11,Cc1csc(SCc2cc(Cl)c3c(c2)OCCO3)n1,inactive
12,CN(C)c1ccc(C(=O)NCc2nnc3cc(-c4nc(C5CC5)no4)ccn23)cc1,inactive
13,C=CCN(C)C(=O)[C@@H](C)C1CC[C@@]2(C)Cc3sc(NS(=O)(=O)c4ccc(Cl)cc4)nc3[C@@H](C)[C@@H]2[C@H]1O (stereo partly specified),28.2 µM (active)
14,CCCC(=O)Nc1ccc(-c2csc(NC)n2)cc1,inactive
15,CCc1ccc(CCC(=O)NC)cc1,inactive
16,Cn1nc(CC(=O)Nc2cccc(Cl)c2)c2ccccc2c1=O,inactive
17,CC(=O)N1CCN(c2cc(-c3noc([C@@H]4CCCN4Cc4ccccc4)n3)ccn2)CC1,35.5 µM (active)
18,CCC(C)NC(=O)c1sccc1-c1ccccc1 (stereo unspecified),inactive
19,COc1ccc(CNc2nc3c(c(=O)[nH]c(=O)n3C)n2Cc2ccccc2)cc1,inactive
20,CC1CCCCN1CCNC(=O)c1cc2c(s1)-c1ccccc1OC2 (stereo unspecified),inactive
21,Cc1cccc(C)c1-c1nc(C(=O)N2CCN(c3ncccn3)CC2)n2ccccc12,31.6 µM (active) and 28.2 µM (active)
22,O=C(C1CCCC1)N1Cc2ccccc2CC2(CCCCN2CC2CCNCC2)C1 (stereo unspecified),inactive

row,Structure (SMILES),Potency
1,CN(C)c1cccc(Nc2cc3c(cn2)NCCN(Cc2ccccc2)C3)c1,25.1 µM (active)
2,C=CCN(CC=C)S(=O)(=O)c1cccc2nsnc12,inactive
3,O=C(Nc1ccc2oc(-c3ccc(F)cc3)nc2c1)c1ccc2c(c1)OCCO2,inactive
4,Cc1ccc(C(=O)N2CCC3(CC2)CC(=O)c2ccccc2O3)cc1,25.1 µM (active)
5,COCCNC(=O)c1cc(-c2cccc(Cl)c2)on1,inactive
6,NC(=O)c1ccc(NC(=O)CCc2ncc(-c3ccc(F)cc3)o2)cc1,inactive
7,CCOC(=O)COn1c(=O)c(-c2ccc(OCC)cc2)[n+]([O-])c2ccccc21,inactive
8,CNc1c(NC(=O)Cc2ccc(OC)c(OC)c2)c(=O)oc2ccccc12,inactive
9,CC1(C(=O)NCc2ccc3c(c2)OCO3)CCc2cnc(NCc3ccccc3)nc21 (stereo unspecified),25.1 µM (active)
10,O=C(Nc1ccc(Cl)cc1)C1CCN(C(=O)c2ncn3c2COC(c2ccc(F)cc2)C3)CC1 (stereo unspecified),inactive
11,CCOc1ccc(-c2nc(Cn3nnc(C(=O)NCc4ccc(Cl)cc4)c3N)c(C)o2)cc1OC,inactive
12,COc1ccc(S(=O)(=O)NCCc2noc(-c3ccncc3)n2)cc1,inactive
13,COc1ccc(NC(=O)Cc2c(C)c3ccc(OC)c(C)c3oc2=O)cc1OC,inactive
14,COc1ccc(Nc2cc3c(nc2-c2ccccc2)nc(C(=O)NCCN(C)C)n3C)cn1,31.6 µM (active)
15,CCc1ccc(N(CC)C(=O)C(=O)c2c[nH]c3ccccc23)cc1,inactive
16,Cc1cccc(C)c1NC(=O)CSc1nc(C)c(C)o1,inactive
17,CN(C)Cc1cn2c(=O)n(C)cc(-c3cccc(OCc4ccccc4)c3)c2n1,inactive
18,Cc1cc(OCC(=O)N2CCN(c3ncccn3)CC2)ccc1Cl,inactive
19,Cc1cccc(NC(=O)CSCC(=O)Nc2nnc(C3CC3)s2)c1,inactive
20,CCCC(=O)Nc1ccc2c(c1)nc(CCNC(=O)c1ccco1)n2C,inactive
21,O=C(O)c1cccc(NC(NC(=O)c2cccs2)C(=O)c2ccccc2)c1 (stereo unspecified),inactive
22,CCC(CC)NC(=O)c1ccc(-c2nnc3ccc(NC(=O)C4CCC4)cn23)cc1,10 µM (active)

row,Structure (SMILES),Potency
1,O=C(Nc1ccc2oc(=O)ccc2c1)c1cccc2ccccc12,inactive
2,COc1ccc2c(c1)OCC(C(=O)N1CCCN(c3ncccn3)CC1)C2 (stereo unspecified),25.1 µM (active)
3,CCN1CCN(C(=O)Cn2nc(C)c3sc(-c4ccccc4)nc3c2=O)CC1,22.4 µM (active)
4,COc1ccccc1-c1ccc(C(=O)O)cc1,112 µM (active)
5,O=C(COc1ccc(Cl)cc1)Nc1ccc2oc(-c3ccc(F)cc3)nc2c1,inactive
6,CN1[C@@H](CCC(=O)N2CCN(c3ccccc3)CC2)CNC(=O)[C@H]2NCC[C@H]21,inactive
7,COCCCNC(=O)c1ccc2c(c1)n(Cc1cccc(OC)c1)c(=O)c1ccnn12,inactive
8,O=C1c2cnc(-c3ccc(O)c(F)c3)nc2OCCN1Cc1ccccc1,20 µM (active)
9,Cc1cccc(C)c1-c1nc(C(=O)NCc2ccc(F)cc2)n2ccccc12,28.2 µM (active)
10,COc1ccc(CNc2nc(-c3ccc(Cl)cc3)nn2S(=O)(=O)c2ccc(C)cc2)cc1,inactive
11,c1ccc(-c2nc(CN3CCCC3c3cccs3)co2)cc1 (stereo unspecified),inactive
12,O=C(O)c1ccc(C(=O)C2CCCCC2C(=O)O)cc1 (stereo unspecified),inactive
13,Cc1occc1-c1nnc(SCC(=O)c2cc(C)n(C3CC3)c2C)n1C,inactive
14,CSCCC(NC(=O)[C@@H](NC(=O)c1ccc(F)cc1)C(C)C)c1nnc2ccccn12 (stereo partly specified),inactive
15,COc1cc(NC(=O)c2cc3c(N4CCSCC4)nc(C)cn3n2)cc(OC)c1,31.6 µM (active)
16,O=C(NCc1ccc(Cl)nc1)c1c[nH]c2cccnc12,inactive
17,Cc1ccc(-c2nc(C3CC(=O)N(c4ccc(Cl)cc4)C3)no2)cc1C (stereo unspecified),inactive
18,CCNC(=O)NC(=O)CN1CCCC(c2nc3ccccc3o2)C1 (stereo unspecified),inactive
19,Cc1ccc(-n2nnnc2SCc2nc3ccsc3c(=O)[nH]2)c(C)c1,inactive
20,CCS(=O)(=O)N1CCC(NS(=O)(=O)c2ccsc2C(=O)OC)CC1,inactive
21,Cc1nc2cc(C(=O)Nc3ccc(N(C)C)cc3)ccc2n1-c1ccccc1,inactive
22,Cn1cnnc1-c1cccc(NC(=O)c2ccc3c(c2)OCO3)c1,inactive

row,Structure (SMILES),Potency
1,CCN(CC)C(=O)[C@@H](C)C1CC[C@@]2(C)Cc3sc(N)nc3[C@@H](C)[C@@H]2[C@H]1O (stereo partly specified),inactive
2,O=C(Nc1ccc(SC2CCCC2)cc1)C1CCCC1,inactive
3,CCN(CC)c1nc2ccccc2nc1C(=O)Nc1ccccc1C,inactive
4,CC(C)CN[C@H]1[C@H](O)[C@H](O)C[C@@H]1c1ccc(N2CCOCC2)nc1,35.5 µM (active)
5,O=C(CCNc1c(-c2ccccc2)nc2cnccn12)N1CCC(N2CCCCC2)CC1,28.2 µM (active)
6,Cc1cnc(C)c(N2CCN(C(=O)[C@H]3CC[C@@H](N)C3)CC2)n1,22.4 µM (active)
7,COC(=O)COc1cccn2c(=O)c(-c3cc(C)n(-c4ccc(C)cc4C)n3)c(C)nc12,28.2 µM (active)
8,O=C(NC(=S)NC1CCCCC1)c1ccc(Cl)cc1,inactive
9,O=C(Nc1ccc(-c2nnc3n2CCCC3)cc1)c1ccccn1,inactive
10,COC(=O)c1ccc(/C=C2\CCc3c(C)cc(C)cc3C2=O)cc1,inactive
11,CC1=NS(=O)(=O)N(Cc2ccccc2)C=C1C(=O)OCc1noc(C)n1,inactive
12,O=C(NCCN1CCCCC1)C(=O)Nc1cccc2[nH]ccc12,inactive
13,CCCS(=O)(=O)N1CCC2(CC1)C(OC)C(=O)N2CC1CC1 (stereo unspecified),inactive
14,O=C(Nc1ccc(F)cc1F)c1ccc2c(c1)n(Cc1cccc(F)c1)c(=O)c1ccnn12,inactive
15,COCCOCC(=O)N1CCC2(CC1)c1[nH]c3ccc(OC)cc3c1CCN2C,28.2 µM (active)
16,O=C(c1nc(-c2cccnc2)c2cnccn12)N1CCN(c2ncccn2)CC1,inactive
17,O=C(CS(=O)(=O)Cc1coc(-c2ccc(F)cc2)n1)NC1CCCCCC1,inactive
18,N#Cc1ccc(OCC(O)CNCCC2=CCCCC2)cc1 (stereo unspecified),inactive
19,CCC(Sc1nc2ncccc2[nH]1)C(=O)Nc1ccc(C)c(Cl)c1 (stereo unspecified),inactive
20,O=C(Nc1ccc2oc(-c3cccc(Cl)c3)nc2c1)c1ccc(F)cc1,inactive
21,c1cnc2nc(C3CCCCN3)[nH]c2c1 (stereo unspecified),inactive
22,C/C(=C\c1ccc([N+](=O)[O-])cc1)C(=O)c1ccccc1,inactive

row,Structure (SMILES),Potency
1,CCNC(=O)NC(=O)C(C)OC(=O)c1ccc(C(=O)OC)cc1 (stereo unspecified),inactive
2,CC1=C[C@@H](CNC(=O)C2CCCCC2)[C@H](C(C)C)C[C@H]1Cc1nc2ccc(F)cc2[nH]1,inactive
3,CC(C)NC(=O)CN(C)CC(O)COc1ccc(Cl)cc1 (stereo unspecified),inactive
4,COCCN1Cc2nc(NCc3ccccc3)ccc2OCC1=O,35.5 µM (active)
5,O=C(OCc1nc2ccccc2o1)c1cc(F)cc(F)c1,inactive
6,CCCn1nc(C(=O)OCc2nc(-c3cccc(OC)c3)no2)c2ccccc2c1=O,inactive
7,COc1ccc2nc(SCC(=O)Nc3ncccn3)[nH]c2c1,inactive
8,CC(=O)N[C@H]1CN(c2cncc(C(=O)N3CCCC3)n2)C[C@@H]1C1CC1,28.2 µM (active)
9,Cc1ccc(CCC(=O)NCc2cccnc2)cc1,inactive
10,C=CCOc1cccc(NC(=O)c2ccccc2Cl)c1,inactive
11,OCC#Cc1csc(CN2CCCC3(CCNCC3)CC2)c1,inactive
12,Cc1nc2sc3c(c2c2nc(-c4ccc(O)cc4)nn12)CC(C)(C)OC3,inactive
13,COc1ccc(Nc2cc(Cl)ccc2C(=O)O)cn1,inactive
14,CCN(CC)Cc1ccc(CNC(=O)C2CCN(c3nc4ccccc4o3)CC2)cc1,inactive
15,Cc1ccc(C(=O)N2C[C@@H](COc3ccccc3)[C@H](C(N)=O)C2)cc1,inactive
16,COc1ccc(NC(=O)CSCc2ccc(F)cc2Cl)cc1,inactive
17,O=C(Nc1cccc(F)c1)c1cc2n(n1)CC(c1ccc(Cl)cc1)OC2 (stereo unspecified),22.4 µM (active)
18,CN1CCc2c([nH]c3ccccc23)C12CCN(C(=O)c1nccc3ccccc13)CC2,inactive
